# PubChem BioAssay (NCI)
# Compounds without any hit were thinned out: in the full panel of roughly 83,000, 20% have a hit.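 Treatment: one concentration, 48 hours, 96-well format. Scoring: percent growth, with anything below 10 considered active.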 A number with no mark means an inactive call. Activity calls are given as the source filed them.
# What was measured:
# Assay in all cases: NCI-60 one-dose screen, 48 h (100 = growth as untreated, 0 = no growth, -100 = all killed)
# Details in all cases: 10 µM
# 786-0 renal = system: 786-0 renal
# MALME-3M melanoma = system: MALME-3M melanoma
# UACC-257 melanoma = system: UACC-257 melanoma
# SN12C renal = system: SN12C renal
# TK-10 renal = system: TK-10 renal
# ACHN renal = system: ACHN renal
# CAKI-1 renal = system: CAKI-1 renal
# A498 renal = system: A498 renal
# RPMI-8226 leukemia = system: RPMI-8226 leukemia
# OVCAR-8 ovarian = system: OVCAR-8 ovarian
# OVCAR-4 ovarian = system: OVCAR-4 ovarian
# SK-OV-3 ovarian = system: SK-OV-3 ovarian
# IGROV1 ovarian = system: IGROV1 ovarian
# OVCAR-3 ovarian = system: OVCAR-3 ovarian
# BT-549 breast = system: BT-549 breast
# MDA-MB-435 melanoma = system: MDA-MB-435 melanoma
# MCF7 breast = system: MCF7 breast
# HCT-116 colon = system: HCT-116 colon
# HCC-2998 colon = system: HCC-2998 colon
# KM12 colon = system: KM12 colon
SMILES,growth (786-0 renal),growth (MALME-3M melanoma),growth (UACC-257 melanoma),growth (SN12C renal),growth (TK-10 renal),growth (ACHN renal),growth (CAKI-1 renal),growth (A498 renal),growth (RPMI-8226 leukemia),growth (OVCAR-8 ovarian),growth (OVCAR-4 ovarian),growth (SK-OV-3 ovarian),growth (IGROV1 ovarian),growth (OVCAR-3 ovarian),growth (BT-549 breast),growth (MDA-MB-435 melanoma),growth (MCF7 breast),growth (HCT-116 colon),growth (HCC-2998 colon),growth (KM12 colon)
O=C(/C=C/c1ccc(Cl)cc1Cl)c1nc2ccccc2n1Cc1ccc(Br)cc1,32.6%,84%,84.4%,75.7%,99.8%,71.3%,65.1%,103%,2.18% (active),80.6%,73.7%,92.9%,68.4%,68.4%,59.2%,79.2%,17.1%,25.8%,70.4%,82.7%
C[C@H]1[C@H](OC(=O)CCC(=O)N(CCCc2cn(-c3ccc([N+](=O)[O-])cc3)nn2)CCNc2ccnc3cc(Cl)ccc23)O[C@@H]2OC3(C)CC[C@H]4[C@H](C)CC[C@@H]1[C@@]24OO3,47.1%,47.5%,63.3%,54.9%,51.2%,37.5%,37.4%,116%,28.7%,23.7%,41.8%,98.2%,44.9%,40.8%,43%,31.5%,10.4%,31.1%,49.9%,33.6%
O=C(/C=C/c1cccc(Br)c1)c1nc2ccccc2n1Cc1ccc(F)cc1,12.5%,50.5%,55.1%,47.3%,80.2%,40.7%,54.4%,116%,-24.7% (active),28.2%,54.8%,81.2%,40.4%,22.1%,12.5%,11.6%,8.41% (active),-41.1% (active),25%,41.4%
O=C(/C=C/c1ccc(Cl)cc1)c1nc2ccccc2n1Cc1ccc(Br)cc1,38.9%,71.5%,71%,52.9%,93.7%,51.1%,57.4%,115%,-13.4% (active),66%,68.5%,94.7%,52.4%,38.2%,37.2%,54.2%,9.41% (active),33.1%,65.3%,67.6%
CC[C@]12C=CCN3CC[C@@]4(c5ccc(OC)cc5N(C)[C@H]4[C@@](O)(C(=O)OC)[C@@H]1OC(=O)CCCC[P+](c1ccc(OC)cc1)(c1ccc(OC)cc1)c1ccc(OC)cc1)[C@@H]32,-92.9% (active),-97.2% (active),-93.4% (active),-95.3% (active),-88.2% (active),-49.2% (active),-78.5% (active),-54.7% (active),-68.8% (active),-90.2% (active),-37.7% (active),-82.5% (active),-92% (active),-71.8% (active),-96.7% (active),-88.5% (active),-82.6% (active),-94.9% (active),-88.4% (active),-68.8% (active)
O=C(/C=C/c1ccccc1)c1nc2ccccc2n1Cc1ccc(Br)cc1,-89.8% (active),-64.7% (active),-51.1% (active),-58.7% (active),-47.9% (active),-74.5% (active),-19.2% (active),51%,-23.1% (active),-18.5% (active),27%,28.7%,-57.8% (active),-72.5% (active),-69.8% (active),-27.9% (active),-48.7% (active),-88.1% (active),-97.3% (active),-32.5% (active)
C=CC[Se]C(=O)c1cncc(C(=O)[Se]CC=C)c1,-97.3% (active),-67% (active),-75% (active),-95.6% (active),-20.3% (active),-12.9% (active),-8.92% (active),29.9%,-42.2% (active),-87.3% (active),-62.8% (active),-92.2% (active),-92% (active),-89.5% (active),-94.9% (active),-62.9% (active),-42.7% (active),-86.4% (active),-92.6% (active),-73.1% (active)
